DT40 TDP1 CPT – growth inhibition of DT40 Tdp1-/-;hTDP1 cells with camptothecin (screen for TDP1 inhibitors); chicken DT40 Tdp1-/-;hTDP1 cells + 20 nM CPT, ATP luminescence, 48 h; Potency, µM (top dose mostly 46.2 µM), inactives show at the highest dose activity change, negative = growth inhibition, actives largely listed as inhibitors; hit rate 12% among 420,000; AID 686979; further: nearly all actives have a fitted effect of over 55% in size
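Chicken DT40 Tdp1-/- cells stably complemented with human TDP1 were seeded at 400 cells/well in medium containing 20 nM camptothecin, exposed to pin-transferred compounds, and grown at 37 °C for at least 48 hr. Viability was read as ATP luminescence.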
VP16 counter – inhibits Gal4-VP16 luciferase reporter, ROR gamma counter-screen. Drosophila S2 Gal4-VP16 UAS-luciferase, luminescence, 20 h. Potency, µM (highest dose often 53.6 µM), inactives show at the highest dose activity, negative = inhibition, actives largely listed as inhibitors. hit rate 3.5% among 310,000. AID 2546;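 further: Gal4-VP16 expression switched on by copper sulfate through the metallothionein promoter; nearly all actives have a fitted effect of over 50% in size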
TDP1 block – inhibitors of human tyrosyl-DNA phosphodiesterase TDP1; Q9NUW8; recombinant TDP1, AlphaScreen DNA substrate cleavage; Potency, µM (series often up to 130 µM), for inactives: at the top dose activity change, negative = inhibition, usual class: inhibitors; hit rate 0.28% among 350,000; AID 485290; further: nearly all actives have a fitted effect of over 40% in size
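Here, a 5' biotin and 3' phosphotyrosine-FITC DNA oligonucleotide reports Tdp1 activity: intact substrate bridges AlphaScreen beads, while cleavage leaves a 3' phosphate and drops signal. All incubations at room temperature.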
RORg inh – ROR gamma (mouse) transcription inhibition | Drosophila S2 Gal4-RORgamma UAS-luciferase reporter, 20 h | Potency, µM (titrated, usually from 53.6 µM), for inactives: at the top dose activity change, negative = inhibition, hits mostly inhibitors | hit rate 5.4% among 310,000 | AID 2551; further: nearly all actives have a fitted effect of over 60% in size
Target sequence (P51450 whole entry, looked up, the tested form may be a part): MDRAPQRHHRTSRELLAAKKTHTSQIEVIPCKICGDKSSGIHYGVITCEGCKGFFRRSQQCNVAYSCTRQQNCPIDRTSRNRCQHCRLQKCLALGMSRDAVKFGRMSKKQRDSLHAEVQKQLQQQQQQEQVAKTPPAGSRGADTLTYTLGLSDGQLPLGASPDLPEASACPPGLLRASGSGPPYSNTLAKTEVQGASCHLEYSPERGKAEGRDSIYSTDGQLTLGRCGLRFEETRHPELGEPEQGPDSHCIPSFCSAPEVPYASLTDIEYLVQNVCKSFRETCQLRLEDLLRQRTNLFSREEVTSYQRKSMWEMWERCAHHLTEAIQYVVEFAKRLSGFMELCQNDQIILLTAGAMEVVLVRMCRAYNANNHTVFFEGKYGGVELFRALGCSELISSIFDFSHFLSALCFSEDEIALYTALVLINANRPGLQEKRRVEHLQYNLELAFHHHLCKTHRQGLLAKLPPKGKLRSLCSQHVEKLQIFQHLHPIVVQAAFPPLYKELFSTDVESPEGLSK
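Drosophila Schneider cells stably carrying a metallothionein-driven Gal4 DBD–ROR gamma fusion and a UAS-Photinus luciferase reporter were exposed to compound for 1 hr, then induced with copper sulfate (700 uM final) for 20 hr at ambient temperature before luminescence reading.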
TDP1 cell noCPT – qHTS for Inhibitors of human tyrosyl-DNA phosphodiesterase 1 (TDP1): qHTS in cells in absence of CPT. DT40 Tdp1-/- hTDP1 cells, no CPT, ATP luminescence, 48 h. Potency, µM (highest dose often 46.2 µM), inactives show at the highest dose activity change, negative = growth inhibition, actives largely listed as inhibitors. hit rate 15% among 420,000; further: nearly all actives have a fitted effect of over 55% in size
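Luminescent ATP content (CellTiter-Glo) served as the growth readout. Knockout chicken DT40 cells expressing human TDP1 were exposed to compounds without camptothecin for a minimum 48 hr at 37 °C.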
* hit, by the source's call; ? = inconclusive; · = no result given; [ ] = remark or other dose. Compounds with a hit are over-represented: about 19% of the library has one in this group of screens. The call rests on the fitted dose curve; in most records, active means well fitted curve in the direction sought with a large enough effect; inconclusive means small, poorly fitted or top-dose-only effect, or another doubt; inactive means no such curve, though single readings can be large; an effect the other way counts as inactive or inconclusive. On the % scale 0 is the no-effect control and ±100 the full control effect; potency means the concentration at half of the fitted maximal effect.

SMILES	DT40 TDP1 CPT	VP16 counter	TDP1 block	RORg inh	TDP1 cell noCPT
CCn1cc(CCC(=O)NCCN2CCOCC2)c2ccccc21	-4%	-7%	·	0%	8%
CS(=O)(=O)c1nc(-c2ccccc2)cc(C(F)(F)F)n1	1µM*	1.6µM*	2%	0.5µM*	1.2µM*
Cc1ccc(S(=O)(=O)Nc2ccc(-n3cnnn3)cc2)c(C)c1	?	·	0%[56.1 µM]	·	?
CC(C)CCCCCCCCCCCCC(=O)NCC(=O)NC1C(C)OC(Nc2ncnc3nc[nH]c23)C(O)C1O (stereo not given)	0.021µM*	·	·	·	0.033µM*
CCc1c(C)sc2c1CCN(C(=O)Nc1ccccc1C(=O)OC)C2c1ccc(F)cc1 (stereo not given)	?	·	1%	·	?
COC(=O)c1ccccc1NC(=O)c1ccc2c(c1)CC(C)O2 (stereo not given)	-2%	20%	·	?	-24%
Cc1cc(F)ccc1C(O)c1ncc(-c2ccc(Oc3ccccc3)cc2)[nH]1 (stereo not given)	21µM*	·	·	·	?
CCOC(=O)N1CCN(C(=O)CCS(=O)(=O)c2ccc3c(c2)CCN3C(=O)CC)CC1	-3%	-7%	8%	-16%	-4%
CCOc1ccc(C(=O)c2ccc([N+](=O)[O-])cc2Cl)cc1	0%	7%	10%	-3%	-19%
OC(c1ccccc1)c1nc(-c2cccc(C(F)(F)F)c2)cs1 (stereo not given)	-16%	·	·	·	?
CCOc1ccc2c(c1)-c1c(ssc1=S)C(C)(C)N2C(=O)c1ccco1	5.2µM*	-10%	13%	12%	2.9µM*
CCn1ncc2c(OCc3ccc(C#N)cc3)cc(C)nc21	?	-2%	-2%	3%	?
Cc1ccccc1-c1nnc(SCc2ccccc2)o1	-7%	10%	·	?	-17%
O=C(Nc1nnc(-c2cccs2)o1)c1cccc(Oc2ccccc2)c1	10µM*	0.56µM*	11%	0.28µM*	7.3µM*
COc1cc(NC(=O)N2CCNC2=O)cc(C(=O)Nc2cccc(C(F)(F)F)c2)c1	3.7µM*	3%	6%	0%	4.1µM*
O=C(Nc1cccc(Cl)c1)C1CCCN(c2nn3cc(-c4ccc(F)cc4)nc3s2)C1 (stereo not given)	?	·	4%	·	23µM*
CCOC(=O)c1sc(NC(=O)CSCc2c(C)noc2C)nc1C	-7%	·	3%	·	-24%
COc1ccc(CNC(=O)c2ccc(Cn3nc(C)cc3C)o2)cc1	-21%	-8%	2%	-25%	11%
COCCCn1c(-c2ccccc2Cl)n[nH]c1=S	1%	?	·	16µM*	1%
CCSc1ncc(Cl)c(C(=O)Nc2sc3c(c2C(=O)NCCCOC)CCCC3)n1	?	·	9%	·	?
CC(C)(C)OC(=O)N[C@@H](Cc1ccccc1)[C@H](O)c1ccco1	-60%	1%	·	-8%	?
CCOC(CNC(=O)c1ccc2nc(N3CCC(C)CC3)sc2c1)OCC	?	6%	2%	0%	?
CCOC(=O)c1cc(C)sc1NC(=O)CSC1=NCCS1	?	·	-4%	·	-25%
Cc1cc(Cl)ccc1N(CC(=O)N=Nc1c(O)[nH]c2ccccc12)S(C)(=O)=O	-18%	-8%	5%	-4%	-17%
CCN(CC)CCn1c2ccccc2c2nc3ccc([N+](=O)[O-])cc3cc21	8.2µM*	-18%	·	-11%	4.6µM*
SMILES	DT40 TDP1 CPT	VP16 counter	TDP1 block	RORg inh	TDP1 cell noCPT
O=C(NCCc1ccc(Cl)cc1)c1ccc2c(c1)N(Cc1ccc(F)cc1Cl)C(=O)CS2	?	·	3%	·	6.5µM*
COC(=O)[C@]12CCCCC=C1N(Cc1ccc3c(c1)OCO3)C(=O)[C@H](CC(=O)NCCc1ccccc1OC)C2	23µM*	·	·	·	18µM*
O=C1c2cc(Cl)ccc2OC2(CCNCC2)C12CC(c1ccc(Cl)cc1)=NO2 (stereo not given)	18µM*	?	?	-25%	18µM*
O=C(O)c1cccc(S(=O)(=O)Nc2ccc(Oc3ccccc3)cc2)c1	-20%	·	0%	·	0%
Cn1cnnc1Sc1ccc(C(=O)OCC(=O)NCC(F)(F)F)cc1[N+](=O)[O-]	-1%	2%	-4%	25%	4%
Cc1ccccc1S(=O)(=O)Cc1ccc(C(=O)N2CCN(c3ccc(F)cc3)CC2)o1	16µM*	3%	4%	?	?
CCCC(C)C(=O)Nc1ncc(S(=O)(=O)c2ccc([N+](=O)[O-])cc2)s1 (stereo not given)	15µM*	-14%	4%	23%	?
O=c1cnnc(N/N=C/c2ccc3c(c2)OCO3)[nH]1	-15%	-3%	3%	-15%	25%
CCOc1ccc(NC(=O)c2sc(-n3nc(C)c(CCC(C)C)c3C)nc2C)cc1	?	·	2%	·	?
CN1CCN(c2ccccc2NC(=O)c2ccc(-c3ccccc3)cc2)CC1	?	-2%	6%	-11%	16µM*
O=C(c1cc2cc(F)ccc2[nH]1)N(Cc1cccnc1)CC1CCCN(C2CCCCC2)C1 (stereo not given)	?	-12%	4%	8%	-24%
CCOC(=O)N1CCN(C(=O)c2ccc(CNS(=O)(=O)c3ccc(OC)cc3)cc2)CC1	-15%	3%	3%	4%	-27%
CCOC(=O)CSc1[nH]c(=O)cc(C)c1C#N	-8%	5%	0%	-19%	-10%
COc1ccc(C2c3ccc(O)cc3Oc3ncn4nc(-c5ccncc5)nc4c32)cc1OC (stereo not given)	?	-4%	-1%	-20%	23µM*
CC(C)(C)c1ccc(/C=N/Nc2ccc(C(=O)O)cc2)cc1	-21%	18µM*	8%	0.02µM*	-17%
O=C1N[C@@H](Cc2c[nH]c3ccccc23)COC(=O)[C@@H](Cc2ccc(F)cc2)CC/C=C/C[C@@H]1CC(=O)N(CCO)Cc1ccccc1	?	·	4%	·	26µM*
